Molecules are shown by their SMILES. Several values for one entry are separate records, joined by “and”; a condition that tells them apart may be missing. Identical values can stand only once. Inconclusive results are not listed. Activity calls are given as the source filed them. Unless noted, the call rests on the fitted dose curve; in most records, active means well fitted curve in the direction sought with a large enough effect; inconclusive means small, poorly fitted or top-dose-only effect, or another doubt; inactive means no such curve, though single readings can be large; an effect the other way counts as inactive or inconclusive.

A short description of experiment [1]: Primary qHTS for inhibitors of nuclear receptor binding SET domain protein 2 (NSD2) in an RCH-ACV wild type WT cells (2C) (AID 1645877; further: nearly all actives have a fitted effect of over 70% in size; further: potency means the concentration at half of the fitted maximal effect). (Quantitative high-throughput screening tests each substance at several concentrations.)
Experiment [2] addresses Catechol O-methyltransferase (Homo sapiens) (UniProt P21964). As to the kind of experiment: Confirmatory Screen for Target Class Profiling of Small Molecule Inhibitors of Methyltransferases (AID 1745852; calls by dose curve; further: potency means the concentration at half of the fitted maximal effect; on activity change, negative = inhibition: on the % scale 0 is the no-effect control and ±100 the full control effect). The following applies: MTase-Glo luminescence, SAH detection, recombinant enzyme; measured here: COMT max response; stronger effect = lower value.
For experiment [3], the target named is Guanidinoacetate N-methyltransferase (Homo sapiens) (UniProt Q14353). Described as above. The note with it: activity change, negative = inhibition: at 57.3 µM (top of the series) unless noted.
Experiment [4] deals with Nicotinamide N-methyltransferase (Homo sapiens) (UniProt P40261). The description is as above. The following applies: MTase-Glo luminescence, SAH detection, recombinant enzyme; measured here: NNMT max response; stronger effect = lower value.
Experiment [5] addresses Phenylethanolamine N-methyltransferase (Homo sapiens) (UniProt P11086). The description is as above. The following applies: MTase-Glo luminescence, SAH detection, recombinant enzyme; measured here: PNMT max response; stronger effect = lower value.
Experiment [6] addresses Glutathione peroxidase 1 (Homo sapiens) (UniProt P07203). As to the kind of experiment: Primary qHTS Assay for Inhibitors of Recombinant Selenoprotein Glutathione Peroxidase 1 (GPX1) (AID 1845191). Further: nearly all actives have a fitted effect of over 65% in size. Summed up:
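NADPH consumption tracked by fluorescence at 340/450 nm between t=0 and t=15 min, room temperature. Final mix: 10 nM GPX1, 100 nM glutathione reductase, 1 mM GSH, 0.5 mM NADPH, 0.5 mM cumene hydroperoxide, 0.01% BSA; 30 min compound–enzyme preincubation.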

The target in experiment [7] is Phospholipid hydroperoxide glutathione peroxidase GPX4 (Homo sapiens) (UniProt P36969). As to the kind of experiment: Primary qHTS Assay for Inhibitors of Recombinant Selenoprotein Glutathione Peroxidase 4 (GPX4) (AID 1845192). Further: nearly all actives have a fitted effect of over 65% in size. On activity change, negative = inhibition: on the % scale 0 is the no-effect control and ±100 the full control effect. Summed up: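 NADPH consumption followed by fluorescence at 340/450 nm, t=0 and after 15 min at room temperature. Reaction started with cumene hydroperoxide (0.5 mM final) after 30 min compound–GPX4 preincubation; final 200 nM GPX4, 100 nM GR, 1 mM GSH, 0.5 mM NADPH.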

Experiment [8] deals with Luciferin 4-monooxygenase (Photinus pyralis) (UniProt P08659). As to the kind of experiment: Primary firefly luciferase (FLuc) qHTS assay for identification of artifact compounds. (AID 1845220). Further: nearly all actives have a fitted effect of over 60% in size.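 On activity change, negative = inhibition: plate controls were DMSO vehicle for no effect and no enzyme for full effect.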 Summed up: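 FLuc 10 nM; luciferin 10 uM; ATP 10 uM; Tris-acetate pH 7.6, Mg-acetate 10 mM; 15 min RT preincubation; 5 min reaction; luminescence.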
A short description of experiment [9]: Primary fluorescence-based thiol-reactive (MSTI) qHTS assay for identification of artifact compounds. (AID 1845221). Further: nearly all actives have a fitted effect of over 65% in size. Further: potency means the concentration at half of the fitted maximal effect. Summed up: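 Compounds were incubated 1 h at room temperature in the dark with the MSTI probe (4 uM) in PBS pH 7.4, 2% DMSO. Signals were normalized between Acetyl-MSTI and MSTI.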
Experiment [10] deals with Nanoluciferase (engineered Oplophorus gracilirostris luciferase). Briefly: Primary Nanoluciferase (NLuc) qHTS assay for identification of artifact compounds. (AID 1845222).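 Further: NLuc secreted into diluted conditioned medium of S16 cells; 0% = DMSO and -100% = no enzyme.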 Summed up: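 NLuc from S16 cell medium (1:55) plus test compounds, 15 min, room temperature. Luminescence after Nano-Glo (1:100) addition, 5 min.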
The nature of experiment [11]: Primary redox qHTS assay for identification of artifact compounds. (AID 1845223).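 Further: 0% = DMSO and 100% = reference compound.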 Summed up:
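Redox-cycling detection via DTT (250 uM final) oxidation coupled to Amplex Red (25 uM)/HRP (250 mU/mL) in HBSS. 15 min preincubation plus 30 min after DTT, room temperature. Ex/Em 525/598 nm; 4-parameter Hill fit against DMSO and 10 uM DA3003.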

Experiment [12] is described as follows: NCATS anti-infectives library activity on HEK293 viability as a counter-qHTS vs the C. elegans viability qHTS (AID 1745854).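 Further: HEK293 cells exposed to compounds for 24 hr before the viability read; on the % scale 0 is the no-effect control and ±100 the full control effect.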 Summed up: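 Compound titrations (final up to 41.7 uM) were incubated with HEK293 cells for 24 hr at 37C under 5% CO2. Viable cells were quantified with CellTiter-Glo after 10 min at ambient temperature.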

Sequence of Glutathione peroxidase 1 (Homo sapiens) (P07203 whole entry, looked up): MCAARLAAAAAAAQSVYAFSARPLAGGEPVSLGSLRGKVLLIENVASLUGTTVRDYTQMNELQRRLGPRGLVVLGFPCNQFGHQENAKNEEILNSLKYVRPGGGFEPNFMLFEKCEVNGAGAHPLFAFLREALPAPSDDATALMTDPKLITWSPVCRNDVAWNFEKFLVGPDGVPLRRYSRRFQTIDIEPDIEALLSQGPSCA
Sequence of Catechol O-methyltransferase (Homo sapiens) (P21964 whole entry, looked up): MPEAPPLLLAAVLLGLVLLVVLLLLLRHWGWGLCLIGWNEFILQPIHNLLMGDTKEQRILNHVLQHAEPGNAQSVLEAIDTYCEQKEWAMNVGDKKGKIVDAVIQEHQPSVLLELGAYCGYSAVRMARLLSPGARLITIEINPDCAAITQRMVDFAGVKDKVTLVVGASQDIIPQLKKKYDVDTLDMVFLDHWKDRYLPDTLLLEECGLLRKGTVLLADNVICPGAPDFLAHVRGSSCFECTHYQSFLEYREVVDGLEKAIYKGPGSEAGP
Sequence of Phospholipid hydroperoxide glutathione peroxidase GPX4 (Homo sapiens) (P36969 whole entry, looked up): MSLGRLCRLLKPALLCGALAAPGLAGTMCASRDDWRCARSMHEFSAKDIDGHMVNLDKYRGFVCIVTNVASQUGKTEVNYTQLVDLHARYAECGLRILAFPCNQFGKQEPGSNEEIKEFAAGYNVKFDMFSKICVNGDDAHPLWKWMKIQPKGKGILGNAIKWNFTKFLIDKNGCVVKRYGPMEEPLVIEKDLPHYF
Sequence of Phenylethanolamine N-methyltransferase (Homo sapiens) (P11086 whole entry, looked up): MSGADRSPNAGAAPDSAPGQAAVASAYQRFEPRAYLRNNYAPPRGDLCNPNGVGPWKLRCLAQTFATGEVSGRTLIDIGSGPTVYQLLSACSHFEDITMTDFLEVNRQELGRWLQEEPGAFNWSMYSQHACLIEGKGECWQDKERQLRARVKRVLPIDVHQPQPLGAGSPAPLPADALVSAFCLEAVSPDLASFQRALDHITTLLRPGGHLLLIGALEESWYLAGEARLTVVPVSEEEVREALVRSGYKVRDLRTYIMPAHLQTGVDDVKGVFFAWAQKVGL
Sequence of Nicotinamide N-methyltransferase (Homo sapiens) (P40261 whole entry, looked up): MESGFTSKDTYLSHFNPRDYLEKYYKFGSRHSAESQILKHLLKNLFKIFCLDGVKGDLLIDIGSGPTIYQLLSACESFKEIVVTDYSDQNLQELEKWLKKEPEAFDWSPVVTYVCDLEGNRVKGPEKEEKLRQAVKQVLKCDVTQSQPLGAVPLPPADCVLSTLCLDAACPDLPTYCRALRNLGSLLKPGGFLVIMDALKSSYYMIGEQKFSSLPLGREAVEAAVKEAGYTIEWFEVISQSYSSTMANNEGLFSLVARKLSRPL

Consider `COC(=O)C1=CO[C@@H](O[C@@H]2O[C@H](CO)[C@@H](O)[C@H](O)[C@H]2O)[C@H]2[C@@H]1CC(OC)O[C@@H]2C` (stereo not given in full), for which the Potency entry in experiment [1], in [6], in experiment [7], in [8], in experiment [10] and in experiment [11] was “inactive” throughout. In addition, the activity was -63.3% in [2], -1.72% in experiment [4] and -2.32% in [5]. Further, the activity change, negative = inhibition in [3] was -2.71% [at 29.8 µM]. For the same compound, the Potency in [9] is 10.3 µM (active).
As for `CN(C)C/C=C/C(=O)Nc1cccc(C(=O)Nc2cccc(Nc3ncc(Cl)c(-c4c[nH]c5ccccc45)n3)c2)c1`, the Potency in experiment [1] is 72.8 nM (active) and 132 nM (active). Besides, the activity in experiment [2] is -3.58%; in [4], -56%; in experiment [5] it was -9.06%. Also, in [3], the activity change, negative = inhibition came to 1.16%. For the same compound, the Potency result in [6], in [7], in experiment [8], in [9], in experiment [10] and in experiment [11] was “inactive” throughout.
Consider `O=C(O)c1ccccc1NCCc1ccccc1`, for which the Potency result in experiment [1] was “inactive”.
For the compound `CNC(=O)c1ccccc1Nc1nc(Nc2ccc(N3CCNCC3)cc2)ncc1Cl`, the Potency entry in [1], in [6], in [7], in experiment [8], in experiment [10] and in experiment [11] was “inactive” each time. The activity is -21.5% in experiment [2], -58.7% in experiment [4] and -30.9% in [5]. Further, the activity change, negative = inhibition in [3] is -14.2%. The Potency in experiment [9] is 3.36 µM (active).
Consider `COc1cc2ncnc(Nc3ccc(F)c(Cl)c3)c2cc1NC(=O)/C=C/CN1CCCCC1`, for which the Potency in experiment [1] was 3320 nM (active); in experiment [3], 24.1 µM (active). Moreover, the activity in experiment [2] was -45.2%; in experiment [4] it was -36.6%; in experiment [5], -39.3%. In addition, the Potency entry in experiment [6], in experiment [7], in experiment [8], in experiment [9], in [10] and in [11] was “inactive” each time.
Take `CN1CCN(C(=O)c2ccc3cc(CCNc4ncnc5ccc(C#N)cc45)ccc3c2)CC1`: in experiment [1], the Potency was 1320 nM (active). Also, the activity in experiment [2] was -7.48%; in experiment [4] it was -11.9%; in experiment [5] it was -8.1%. The activity change, negative = inhibition in [3] was -3.33%. Also, the Potency entry in [6], in [7], in experiment [8], in experiment [9] and in [10] was “inactive” throughout.
With `CCCCc1nc2cc(/C=C/C(=O)NO)ccc2n1CCN(CC)CC`, the Potency in experiment [1] is 230 nM (active) and 525 nM (active). Besides, the activity was -23.3% in [2], -2.78% in [4] and 3.65% in experiment [5]. In addition, the activity change, negative = inhibition in experiment [3] turned out to be 4.34%. The Potency entry in [12], in experiment [6], in experiment [7], in [8], in experiment [10] and in experiment [11] was “inactive” in each case.
As to `CC(Oc1cc(-n2cnc3ccc(CN4CCN(C)CC4)cc32)sc1C(N)=O)c1ccccc1C(F)(F)F` (stereo not given), the Potency in experiment [1] is 649 nM (active); in experiment [3] it was 30.4 µM (active). Also, the values for the activity in experiment [2], in experiment [4] and in experiment [5] were -36.6%, -27.1% and -38.1%, respectively. For the same compound, the Potency result in [6], in experiment [7], in experiment [8], in experiment [9] and in experiment [10] was “inactive” throughout.
Regarding `CN(C)c1nc(NC2CCC(NCCc3ccc(Br)cc3OC(F)(F)F)CC2)nc2ccccc12` (stereo not given), the Potency in experiment [1] was 2580 nM (active). The activity in experiment [2] was -10.3%; in experiment [4], -85%; in experiment [5], -42.3%. Moreover, the activity change, negative = inhibition in experiment [3] is -2.23%. For the same compound, the Potency entry in experiment [6], in [7], in [8], in [9], in experiment [10] and in experiment [11] was “inactive” throughout.
On to `COc1cc(C(=O)NC2CCN(C)CC2)ccc1Nc1ncc2c(n1)N(C1CCCC1)CC(F)(F)C(=O)N2C`, for which the Potency in experiment [1] was 32.5 nM (active); in experiment [3], 27.1 µM (active). In addition, the activity is -24% in [2], -23.8% in [4] and -20.9% in experiment [5]. The Potency result in experiment [6], in experiment [7], in [8], in experiment [9], in experiment [10] and in [11] was “inactive” throughout.
In the case of `O=C(O)c1c(O)c(-c2ccccc2)nc2ccccc12`, the Potency result in [1] was “inactive”.
`Cc1c[nH]c2nccc(Oc3c(F)cc(Nc4cc(Cl)nc(N)n4)cc3F)c12`: the Potency in experiment [1] was 731 nM (active). The activity in experiment [2] was -14.6%; in experiment [4], -27.7%; in experiment [5], -3.98%. The activity change, negative = inhibition in experiment [3] turned out to be 0%. The Potency entry in experiment [6], in experiment [7], in experiment [8], in experiment [9], in experiment [10] and in experiment [11] was “inactive” in each case.
For `COc1cccc(-c2cc(NCc3ccc4c(c3)OCO4)nc(N)n2)c1`, the Potency in [1] is 163 nM (active). The values for the activity in experiment [2], in experiment [4] and in experiment [5] were -1.69%, -16.1% and -2.8%, respectively. In addition, the activity change, negative = inhibition in experiment [3] was found to be 0%. In addition, the Potency result in experiment [6], in [7], in [8], in experiment [9], in experiment [10] and in [11] was “inactive” in each case.
For `CCOC(=O)CCN(C(=O)c1ccc2c(c1)nc(CNc1ccc(C(=N)N)cc1)n2C)c1ccccn1`, the Potency result in [1], in [6], in experiment [7], in experiment [8], in [9] and in experiment [10] was “inactive” in each case. In addition, in [11], the Potency entry was “inactive”. For the same compound, the results for the activity in experiment [2], in [4] and in [5] were -3.92%, -8.7% and 0.0478%, respectively. In experiment [3], the activity change, negative = inhibition is 2.12%.
`CC/C=C\CCO[C@@H]1O[C@H](CO)[C@@H](O)[C@H](O)[C@H]1O`: the Potency entry in experiment [1], in experiment [6], in [7], in [8], in [10] and in experiment [11] was “inactive” throughout. Further, the results for the activity in experiment [2], in experiment [4] and in experiment [5] were -74.1%, 1.9% and 0.287%, respectively. Besides, the activity change, negative = inhibition in [3] came out at 0%. Besides, in experiment [9], the Potency is 5.97 µM (active).
For `CN(C)C/C=C/C(=O)Nc1cccc(C(=O)Nc2ccc(Nc3nccc(-c4cccnc4)n3)cc2)c1`, in experiment [1], the Potency is 578 nM (active). The activity is -2.53% in [2], -7.5% in [4] and 1.39% in [5]. Moreover, in experiment [3], the activity change, negative = inhibition is 0.0986%. In addition, the Potency result in experiment [6], in experiment [7], in experiment [8], in experiment [9], in experiment [10] and in [11] was “inactive” each time.
`CCN1CCN(Cc2ccc(NC(=O)Nc3ccc(Oc4cc(NC)ncn4)cc3)cc2C(F)(F)F)CC1`: in experiment [1], the Potency was 3.65 µM (active) and 2.35 µM (active). Further, the activity in experiment [2] is -1.25%; in experiment [4] it was -7.66%; in experiment [5], -2.63%. Besides, in experiment [3], the activity change, negative = inhibition came to 0%. Further, the Potency result in experiment [6], in [7], in experiment [8], in [9], in experiment [10] and in experiment [11] was “inactive” throughout.
Take `CC1CCC2(CO)C(C(=O)O)=CCCC2C1(C)CCc1ccoc1` (stereo not given): the Potency result in [1], in [6], in experiment [7], in experiment [8], in experiment [9] and in [10] was “inactive” in each case. In addition, the values for the activity in experiment [2], in experiment [4] and in [5] were -92.5%, 1.37% and 1.68%, respectively. The activity change, negative = inhibition in experiment [3] amounted to 0%.
